Experimental data from the supplement of paper PMC6897291.

System: RIVA
Assay: growth inhibition by drug alone (1 - RLU/untreated control) (fraction); higher = stronger inhibition
Details: 177Lu-lilotomab satetraxetan 0 ug/ml
Method: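 RIVA (RI-1) ABC-DLBCL cells were pretreated or not for 18 h with 0.5 ug/ml 177Lu-lilotomab satetraxetan (600 MBq/mg), washed and seeded (3000 cells/well) on 384-well plates pre-printed with the Selleck Cambridge Cancer Compound library. Viability was read by RealTime-Glo luminescence on days 3-6 after seeding. Effect = 1 - RLU/mean RLU of the 48 untreated no-drug control wells per plate; Bliss score = (M-E)/(1-Fa).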

Row | SMILES | growth inhibition by drug alone (10 nM, time (day): 3) | growth inhibition by drug alone (10 nM, time (day): 4) | growth inhibition by drug alone (10 nM, time (day): 5) | growth inhibition by drug alone (10 nM, time (day): 6) | growth inhibition by drug alone (100 nM, time (day): 3) | growth inhibition by drug alone (100 nM, time (day): 4) | growth inhibition by drug alone (100 nM, time (day): 5) | growth inhibition by drug alone (100 nM, time (day): 6)
1 | Nc1ncn([C@H]2C[C@H](O)[C@@H](CO)O2)c(=O)n1 [Decitabine] | 0.201 | 0.0484 | -0.0488 | -0.367 | 0.168 | 0.0495 | -0.00108 | -0.0694
2 | COC(=O)Nc1nc2cc(C(=O)c3cccs3)ccc2[nH]1 [Nocodazole] | -0.0176 | -0.0388 | -0.162 | -0.595 | 0.948 | 0.956 | 0.957 | 0.953
3 | N#Cc1c(O)c2c(-c3ccc(-c4ccccc4O)cc3)csc2[nH]c1=O | 0.017 | -0.0012 | -0.079 | -0.317 | -0.44 | -0.357 | -0.367 | -0.39
4 | CCOc1cc2ncc(C#N)c(Nc3ccc(OCc4ccccn4)c(Cl)c3)c2cc1NC(=O)/C=C/CN(C)C [Neratinib (HKI-272)] | -0.145 | -0.144 | -0.165 | -0.233 | -0.0145 | -0.0628 | -0.098 | -0.14
5 | COc1cc2nccc(Oc3ccc(NC(=O)Nc4cc(C)on4)c(Cl)c3)c2cc1OC [Tivozanib (AV-951)] | 0.0535 | 0.0633 | 0.0278 | -0.222 | 0.0881 | 0.104 | 0.0755 | 0.00134
